Data as given in the supplement of paper PMC8975748.
Counter-ions that a name gives are not always drawn.

Test system: Saccharomyces cerevisiae BY4741 SeMeCo community
Test: z-score of subpopulation abundance vs DMSO median, subpopulation auxotrophic for M; higher = larger share of this subpopulation than in DMSO controls
Conditions: 10 µM; 24 h; SM minimal medium; subpopulation (auxotrophy): M
Procedure: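 Fluorescent four-plasmid SeMeCo (self-establishing metabolically cooperating S. cerevisiae BY4741 community; plasmids pH-mRuby2, pL-mWasabi, pU-eCFP, pM-TagRFP657) was grown 24 h in minimal SM medium with each Selleck FDA-approved drug at 10 µM in 384-well plates. Cells were fixed and imaged by high-content confocal microscopy. For each auxotrophic subpopulation (and the prototroph), a z-score gives the deviation from the DMSO vehicle-control population median.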

Row | SMILES | z-score of subpopulation abundance
1 | O=C1CN(/N=C/c2ccc([N+](=O)[O-])o2)C(=O)N1 [Nitrofurantoin] | 0.84
2 | COC(=O)C1=C(C)NC(C)=C(C(=O)OCCN(C)Cc2ccccc2)C1c1cccc([N+](=O)[O-])c1 (stereo not given) [Nicardipine HCl] | 1.01
3 | Cc1c(OCC(F)(F)F)ccnc1C[S@@+]([O-])c1nc2ccccc2[nH]1 [Dexlansoprazole] | -0.04
4 | Cc1onc(-c2c(F)cccc2Cl)c1C(=O)N[C@@H]1C(=O)N2[C@@H]1SC(C)(C)[C@@H]2C(=O)O [Flucloxacillin sodium] | 1.08
5 | CO[C@H]1C[C@@H]2CC[C@@H](C)[C@@](O)(O2)C(=O)C(=O)N2CCCC[C@H]2C(=O)O[C@H]([C@H](C)C[C@@H]2CC[C@@H](OP(C)(C)=O)[C@H](OC)C2)CC(=O)[C@H](C)/C=C(\C)[C@@H](O)[C@@H](OC)C(=O)[C@H](C)C[C@H](C)/C=C/C=C/C=C/1C [Ridaforolimus (Deforolimus, MK-8669)] | -1.24
6 | O=C1CN(/N=C/c2ccc(-c3ccc([N+](=O)[O-])cc3)o2)C(=O)N1 [Dantrolene sodium hemiheptahydrate] | 3.93
7 | CN(C)CCC=C1c2ccccc2C(C)(C)c2ccccc21 [Melitracen hydrochloride] | -0.28
8 | Nc1ccc(S(=O)(=O)Nc2ncccn2)cc1 [Sulfadiazine] | -0.51
9 | CCCCCCCCCC(=O)N[C@@H](Cc1c[nH]c2ccccc12)C(=O)N[C@H](CC(N)=O)C(=O)N[C@@H](CC(=O)O)C(=O)N[C@@H]1C(=O)NCC(=O)N[C@@H](CCCN)C(=O)N[C@@H](CC(=O)O)C(=O)N[C@H](C)C(=O)N[C@@H](CC(=O)O)C(=O)NCC(=O)N[C@H](CO)C(=O)N[C@@H]([C@H](C)CC(=O)O)C(=O)N[C@@H](CC(=O)c2ccccc2N)C(=O)O[C@@H]1C [Daptomycin] | 0.17
10 | CCCc1nn(C)c2c(=O)[nH]c(-c3cc(S(=O)(=O)N4CCN(C)CC4)ccc3OCC)nc12 [Sildenafil] | -1.17
11 | CC1(C)S[C@@H]2[C@H](NC(=O)Cc3ccccc3)C(=O)N2[C@H]1C(=O)O [Benzathine penicilline] | -0.52
12 | COc1ccc2c(c1)c(CC(=O)O)c(C)n2C(=O)c1ccc(Cl)cc1 [Indomethacin] | -0.33
13 | O=C1Nc2ccccc2C1=O [Isatin] | -0.49
14 | O=C(c1ccc(OCCN2CCCCC2)cc1)c1c(-c2ccc(O)cc2)sc2cc(O)ccc12 [Raloxifene] | -0.22
15 | CN1CC(=O)N2[C@H](c3ccc4c(c3)OCO4)c3[nH]c4ccccc4c3C[C@@H]2C1=O [Tadalafil] | 0.2
16 | CN(C)CC(c1ccc(O)cc1)C1(O)CCCCC1 (stereo not given) [Desvenlafaxine] | -0.95
17 | CCc1nc(N)nc(N)c1-c1ccc(Cl)cc1 [Pyrimethamine] | -0.13
18 | CN1CCN(CC(=O)N2c3ccccc3C(=O)Nc3cccnc32)CC1 [Pirenzepine dihydrochloride] | -0.96
19 | CC(=O)NO [Acetohydroxamic acid] | -0.27
20 | CC1(C)S[C@@H]2[C@H](NC(=O)[C@H](N)c3ccccc3)C(=O)N2[C@H]1C(=O)OCOC(=O)[C@@H]1N2C(=O)C[C@H]2S(=O)(=O)C1(C)C [Sultamicillin] | 0.2

Row | SMILES | z-score of subpopulation abundance
21 | NC(=O)OCC(COC(N)=O)c1ccccc1 [Felbamate] | -0.21
22 | Cn1c(=O)c2c(ncn2CC(O)CO)n(C)c1=O (stereo not given) [Dyphylline] | -1.07
23 | CNC1CCCN(c2c(F)cc3c(=O)c(C(=O)O)cn(C4CC4)c3c2OC)C1 (stereo not given) [Balofloxacin] | 0.44
24 | Cn1cc(C(=O)[C@@H]2CCc3[nH]cnc3C2)c2ccccc21 [Ramosetron Hydrochloride] | 0.56
25 | CN[C@H]1CC[C@@H](c2ccc(Cl)c(Cl)c2)c2ccccc21 [Sertraline HCl] | 0.18
26 | CN[C@@H]1[C@H](O)[C@H](NC)[C@H]2O[C@@]3(O)C(=O)C[C@@H](C)O[C@H]3O[C@@H]2[C@H]1O [Spectinomycin 2HCl] | -0.21
27 | CCCCN(CCCC)CC(O)c1cc(Cl)cc2c1-c1ccc(Cl)cc1/C2=C/c1ccc(Cl)cc1 (stereo not given) [Lumefantrine] | -0.39
28 | C[C@]12CC[C@@H]3c4ccc(O)cc4CC[C@H]3[C@@H]1CC[C@@H]2O [Estradiol] | 0.4
29 | CO[C@H]1C[C@@H]2CC[C@@H](C)[C@@](O)(O2)C(=O)C(=O)N2CCCC[C@H]2C(=O)O[C@H]([C@H](C)C[C@@H]2CC[C@@H](OC(=O)C(C)(CO)CO)[C@H](OC)C2)CC(=O)[C@H](C)/C=C(\C)[C@@H](O)[C@@H](OC)C(=O)[C@H](C)C[C@H](C)/C=C/C=C/C=C/1C | -1.76
30 | C[C@]12CC[C@@H]3c4ccc(OS(=O)(=O)O)cc4CC[C@H]3[C@@H]1CCC2=O [Estropipate] | 0.08
31 | Cc1c(-c2ccccc2)oc2c(C(=O)OCCN3CCCCC3)cccc2c1=O [Flavoxate HCl] | 0.25
32 | C[C@@H](c1ncncc1F)[C@](O)(Cn1cncn1)c1ccc(F)cc1F [Voriconazole] | 0.27
33 | C[C@]1(COc2ccc(N3CCC(Oc4ccc(OC(F)(F)F)cc4)CC3)cc2)Cn2cc([N+](=O)[O-])nc2O1 [Delamanid] | -0.38
34 | Cc1nc2n(c(=O)c1CCN1CCC(c3noc4cc(F)ccc34)CC1)CCCC2 [Risperidone] | -0.08
35 | N/C(=N\N=C\c1ccc(Cl)cc1)N/N=C/c1ccc(Cl)cc1 [Robenidine Hydrochoride] | 9.06
36 | COCCCC/C(=N\OCCN)c1ccc(C(F)(F)F)cc1 [Fluvoxamine maleate] | 0.23
37 | OCCOc1ccc(/C(=C(/CCCl)c2ccccc2)c2ccccc2)cc1 [Ospemifene] | 0.43
38 | NC[C@H]1O[C@H](O[C@H]2[C@H](O)[C@@H](O[C@H]3O[C@H](CO)[C@@H](O)[C@H](N)[C@H]3O)[C@H](N)C[C@@H]2N)[C@H](O)[C@@H](O)[C@@H]1O [Kanamycin sulfate] | 0.84
39 | CO/N=C(\C(=O)N[C@@H]1C(=O)N2C(C(=O)O)=C(CSC(=O)c3ccco3)CS[C@H]12)c1csc(N)n1 [Ceftiofur] | -0.46
40 | COC(=O)C1=C(C)NC(C)=C(C(=O)OCC(C)C)C1c1ccccc1[N+](=O)[O-] (stereo not given) [Nisoldipine] | 0.83
